In PubChem BioAssay (NCATS) one finds max response, outcome and Potency data, which are given here for ten molecules.

Test [1] has as its system CRL-7250. The experiment in a line: Cytotoxic Profiling of Annotated Libraries Using Quantitative High-Throughput Screening (AID 1296008). As to max response: % is scaled to controls: 0 for no effect and ±100 for the full control effect. The settings on record: Five cell lines viability, CellTiter-Glo ATP luminescence, 48-72 h; max response: stronger effect = lower value. In outline: (§1)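 Cells exposed to compounds for 48 or 72 hr at 37 degrees Celsius. Viability read as ATP-coupled luminescence with CellTiter-Glo after 10 min at room temperature.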

For test [2], the system named is HaCat. Described as above. The settings on record: Five cell lines viability, CellTiter-Glo ATP luminescence, 48-72 h; max response: stronger effect = lower value. In outline: as §1
Background: ATP-based viability assays read luminescence as a measure of living cells.

The subject of test [3] is KB-3-1. The test is described as above. The settings on record: Five cell lines viability, CellTiter-Glo ATP luminescence, 48-72 h; max response: stronger effect = lower value. The method, boiled down: as §1
Test [4] deals with GB4. The experiment in a line: qHTS profiling for inhibitors of Plasmodium falciparum proliferation (AID 504749). Also: potency is read from the fitted curve at half-maximal effect. The note with it: P. falciparum in erythrocytes, SYBR Green DNA, 72 h; series mostly up to 28.7 µM. The method, boiled down: (§2)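 Each compound contacts P. falciparum-infected red blood cells for 72 h at 37 C; lysis buffer (Tris, EDTA, saponin, Triton X, SYBR Green I) is added and fluorescence measured next morning; values normalized to controls.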
Background: Quantitative high-throughput screening tests each substance at several concentrations.

In test [5] the test system is HB3. The description is as above. The settings on record: P. falciparum in erythrocytes, SYBR Green DNA, 72 h; series mostly up to 28.7 µM. In outline:
as §2

Test [6] relates to JCK. The description is as above. The settings on record: P. falciparum in erythrocytes, SYBR Green DNA, 72 h; series mostly up to 28.7 µM. The method, boiled down:
as §2

The subject of test [7] is P94_40. Described as above. The settings on record: P. falciparum in erythrocytes, SYBR Green DNA, 72 h; series mostly up to 28.7 µM. In outline: as §2
In test [8] the test system is PAD. Described as above. The settings on record: P. falciparum in erythrocytes, SYBR Green DNA, 72 h; series mostly up to 28.7 µM. In outline: as §2
Test [9] deals with PC15. The test is described as above. The settings on record: P. falciparum in erythrocytes, SYBR Green DNA, 72 h; series mostly up to 28.7 µM. The method, boiled down: as §2
The subject of test [10] is PC26. Described as above. The settings on record: P. falciparum in erythrocytes, SYBR Green DNA, 72 h; series mostly up to 28.7 µM. In outline:
as §2

In test [11] the test system is PC49. The test is described as above. The settings on record: P. falciparum in erythrocytes, SYBR Green DNA, 72 h; series mostly up to 28.7 µM. In outline: as §2
The subject of test [12] is TAB113. Described as above. The settings on record: P. falciparum in erythrocytes, SYBR Green DNA, 72 h; series mostly up to 28.7 µM. The method, boiled down:
as §2

Test [13] deals with W2. Described as above. The note with it: P. falciparum in erythrocytes, SYBR Green DNA, 72 h; series mostly up to 28.7 µM. The method, boiled down: as §2
Test [14] has as its system ICS. The description is as above. The settings on record: P. falciparum in erythrocytes, SYBR Green DNA, 72 h; series mostly up to 28.7 µM. In outline:
as §2

In test [15] the test system is N140. The test is described as above. The settings on record: P. falciparum in erythrocytes, SYBR Green DNA, 72 h; series mostly up to 28.7 µM. In outline: as §2
The subject of test [16] is P93_24. The test is described as above. The note with it: P. falciparum in erythrocytes, SYBR Green DNA, 72 h; series mostly up to 28.7 µM. The method, boiled down: as §2
Test [17] has as its system SC27B. The test is described as above. The settings on record: P. falciparum in erythrocytes, SYBR Green DNA, 72 h; series mostly up to 28.7 µM. In outline:
as §2

For test [18], the system named is TAB109. Described as above. The settings on record: P. falciparum in erythrocytes, SYBR Green DNA, 72 h; series mostly up to 28.7 µM. In outline: as §2
The subject of test [19] is TAB165. The test is described as above. The note with it: P. falciparum in erythrocytes, SYBR Green DNA, 72 h; series mostly up to 28.7 µM. In outline: as §2

Each structure is given as a SMILES string. Inconclusive results are not listed. Values without a mark were called inactive. The source made the active and inactive calls. Calls follow the shape of the dose curve; as a rule, active = well fitted inhibition curve with a large enough effect; inconclusive = small, poorly fitted or top-dose-only effect; inactive = flat fitted curve, though single readings scatter.
Also: nearly all actives have a fitted effect of over 60% in size.

In the case of `CCN[C@@H](C)Cc1cccc(C(F)(F)F)c1`, the max response in test [1] was -0.0811%; in [3] it was -9.47%. In [2], the call was inactive.

In the case of `CCOP(=S)(OCC)Oc1ccc2c(C)c(Cl)c(=O)oc2c1`, the Potency entry in [4], in [5], in test [6], in [8], in test [9] and in [10] was “inactive” in each case. For the same molecule, in test [11], the Potency result is “inactive”. Moreover, the Potency in [7] was 11.2 µM (active); in [12] it was 7.94 µM (active); in test [13] it was 6.75 µM (active). The max response in test [1] is -4.21%; in test [2] it was 0.247%; in test [3] it was -7.69%.

For the molecule `O=C1c2ccccc2C(=O)c2ccccc21`, the Potency was 11.2 µM (active) in [5], 3.55 µM (active) in [14] and 6.75 µM (active) in test [13]. The Potency result in [6], in [7] and in [11] was “inactive” in each case. Also, the max response in [1] is -3.19%; in test [3] it was -11.4%. In addition, the molecule was called inactive in test [2].

For `CN1CC[C@]23c4c5ccc(O)c4O[C@H]2[C@@H](O)CC[C@H]3[C@H]1C5`, the call in test [1] and in test [2] was inactive. Further, in [3], the max response was -2.83%.

Turning to `c1ccc2c(c1)sc1ccccc12`, the Potency result in [4], in [5], in test [14], in test [6], in test [15] and in [16] was “inactive” each time. Also, the Potency result in test [7], in test [8], in test [9], in test [10], in test [11] and in test [17] was “inactive” in each case. In addition, the Potency entry in test [18], in [12], in test [19] and in test [13] was “inactive” in each case. The figures for the max response in test [1], in test [2] and in test [3] were 2.83%, -3.8% and -1.3%, respectively.

For the molecule `CC(Cc1ccccc1)NCCn1cnc2c1c(=O)n(C)c(=O)n2C` (stereo not given), the max response in [1] is 2.38%; in [3], 0.853%. Also, the molecule was called inactive in test [2].

Take `COP(=S)(OC)Oc1ccc(SC)c(C)c1`: the Potency entry in [4], in test [5], in test [14], in test [15], in [16] and in [7] was “inactive” throughout. Besides, the Potency result in test [8], in [9], in test [11], in [17], in test [18] and in test [12] was “inactive” throughout. Also, the Potency result in test [19] and in test [13] was “inactive” each time. Further, the values for the max response in test [1], in [2] and in test [3] were -0.812%, -0.754% and -16.5%, respectively.

On to `O=C(O)/C=C\C(=O)O`, for which the max response is -1.31% in [1], 1.05% in test [2] and -5.31% in [3].

As for `COC1CC(=C(c2cccs2)c2cccs2)C[N+](C)(C)C1` (stereo not given), the Potency is 7.57 µM (active) in [4]; 8.91 µM (active) in [5]; 3.98 µM (active) in test [14]; 7.94 µM (active) in test [15]; 5.01 µM (active) in test [16]; 2.24 µM (active) in test [7]. The Potency in test [18] was 10 µM (active); in test [19], 14.1 µM (active). Further, the Potency entry in test [11] was “inactive”. The values for the max response in [1], in test [2] and in test [3] were -1.67%, 2.01% and 0.141%, respectively.

Turning to `CC(C)(C)NCC(O)c1cc(Cl)c(N)c(C(F)(F)F)c1` (stereo not given), the Potency is 12 µM (active) in test [4]; 4.47 µM (active) in test [14]; 11.2 µM (active) in test [6]; 2.82 µM (active) in test [15]; 3.55 µM (active) in [16]; 12.6 µM (active) in test [8]. The Potency in [9] was 11.2 µM (active); in [11], 11.2 µM (active); in test [19], 7.94 µM (active); in [13] it was 5.36 µM (active). Besides, the call in test [1] was inactive. For the same molecule, the figures for the max response in test [2] and in [3] were -13.5% and 5.51%, respectively.
